Compounds with a hit are over-represented: about 3.3% of the library has one in this group of screens.
PHOSPHO1 inh: PubChem AID 1565; actives 1.1% (n = 290,000); Phosphoethanolamine/phosphocholine phosphatase (Homo sapiens), Q8TCT1; recombinant PHOSPHO1, absorbance phosphatase assay; inhibition, % at 13.3 µM; in the data active = inhibition above about 60%
NRP1-CendR mod: modulators of CendR peptide binding to NRP-1, primary screen, biochemical, fluorescence polarization, uHTS; Neuropilin-1 (Homo sapiens), O14786; inhibition, % at 25 µM; actives 0.85% (n = 360,000); FAM-RPARPAR peptide binding to NRP-1; AID 602438, 2012;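 active = inhibition or corrected inhibition above about 18%, plus a signal ratio from 0.5 to 1.5, limit read from the data, passing the limit was not always enough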
Rpn11 inh: Rpn11 (PSMD14) deubiquitinase inhibitors, primary screen, biochemical, fluorescence polarization, uHTS; inhibition, % at 20 µM; actives 0.59% (n = 360,000); human 26S proteasome, Ub4-pepOG fluorescence polarization; 20S core pre-blocked with epoxomicin;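 active = inhibition at 20 µM, scaled to each plate's controls, above about 33%, limit read from the data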
HNF4A DNA FP: change in binding of human HNF4A to DNA, primary screen, biochemical, fluorescence polarization, FITC-DNA. 1 h. activity change, % at 10 µM. actives 0.3% (n = 360,000). AID 1224865, 2016; in the data active = activity change above about 30%, passing the limit was not always enough
TPT1 inh: Candida albicans TPT1 enzyme inhibitors, primary screen, biochemical, fluorescence polarization; actives 0.81% (n = 300,000); inhibition, % at 5 µM; AID 1962, 2009; recombinant caTPT1, FP RNA substrate dephosphorylation;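 active = inhibition above the mean of all tested compounds plus 3 SD, set per screening campaign, cut at about 24% in these data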;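 also: plate controls were DMSO alone for no effect and ferristatin control at 100 nM for full effect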
Fh CTSL1 inh: Fasciola hepatica cathepsin L1 inhibitors, primary screen, counter-screen for PFM18AAP inhibitor project, biochemical, QFRET, fluorogenic peptide substrate; actives 0.49% (n = 300,000); inhibition, % at 5.96 µM; recombinant F. hepatica cathepsin L1, Z-Leu-Arg-MCA fluorescence;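 active = inhibition above the mean of all tested compounds plus 3 SD, set per screening campaign, cut at about 17% in these data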;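 also: 0% = plate median of test compound wells and 100% = 1 µM Z-Phe-Ala-diazomethylketone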
Rpn11 confirm: Rpn11 (PSMD14) deubiquitinase inhibitors, confirmation, biochemical, fluorescence polarization, single concentration; shares compounds with Rpn11 inh; purified human 26S proteasome, Ub4-pepOG fluorescence polarization; proteasome pretreated with epoxomicin; inhibition, % at 20 µM; actives 29% (n = 1,900)
MMP-2 counter: MMP-2 enzyme inhibition, confirmation, counter-screen for RPN11 inhibitor project, biochemical, fluorescence, single concentration; shares compounds with Rpn11 inh; recombinant MMP-2, FRET peptide cleavage fluorescence; inhibition, % at 20 µM; actives 4% (n = 1,900); AID 602330, 2012;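 also: human MMP-2 activated beforehand with APMA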
Thrombin inh: bovine thrombin protease inhibition, confirmation, counter-screen for Rpn11 inhibitor project, biochemical, fluorescence polarization, single concentration | shares compounds with Rpn11 inh | bovine thrombin cleavage of Ub4-pepOG | inhibition, % at 20 µM | actives 13% (n = 1,900) | AID 602333, 2012;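 active = mean inhibition at least 40% at 20 µM, or signal 3 deviations below plate average, so some actives read negative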;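 also: plate controls were thrombin with DMSO for no effect and buffer wells lacking thrombin for full effect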
* hit, by the source's call; / = no result shown. Rule as the data show it, unless noted: active = inhibition above about 40%; inactive = the rest.

SMILES	PHOSPHO1 inh	NRP1-CendR mod	Rpn11 inh	HNF4A DNA FP	TPT1 inh	Fh CTSL1 inh	Rpn11 confirm	MMP-2 counter	Thrombin inh
CCCNC(=O)C1(C)CCCN(Cc2c(F)cccc2F)C1 (centres undefined)	/	-6	-7	2	/	/	/	/	/
CC(C)(C)OC(=O)N1CCC(C(=O)Nc2cccc(C(=O)N3CCOCC3)c2)CC1	/	-1	-1	2	/	/	/	/	/
CCc1nc2ccc(C(=O)NCCNC(C)=O)cn2c1N(CCC(C)C)CCN(C)C	/	7	-4	-2	/	/	/	/	/
CCOC(=O)[C@]12CCCC=C1N(Cc1cccc3ccccc13)C(=O)[C@H](CC(=O)N1CCN(C(=O)C3CC3)CC1)C2	/	-12	/	-2	/	/	/	/	/
Cc1ccc(O)c(N=NC2=C(O)CC(C)(C)CC2=O)c1	-13	-34	47*	24	12	6	11	-87	6
Cc1cc(C)n(C(=O)CNC(=O)/C=C/c2ccccc2)n1	29	-18	72*	11	-4	-15	-17	-18	-20
c1ccc2c(c1)c1ccccc1n1c(-c3ccc4c(c3)OCO4)nnc21	14	-9	8	-7	-3	3	/	/	/
O=C1CCCN1CCCNc1nc2c(S(=O)(=O)c3ccccc3)nnn2c2ccc(Cl)cc12	26	1	44*	5	3	-1	-6	-8	12
O=C(Cn1c(C(F)(F)F)nc2ccccc21)N1CCCC1	1	10	75*	-3	-2	0	-20	-35	-17
N#Cc1c(C(F)(F)F)cc(-c2ccco2)nc1SCc1ccncc1	82*	-59	54*	13	23	5	29	-14	18
CN(C)C(=O)CSc1cccc2cccnc12	71*	0	69*	-4	0	7	24	-16	-2
CN(CC(=O)Nc1ccc(F)c(F)c1F)C(=O)Cc1ccc2c(c1)OCCO2	38	11	-5	1	3	-3	/	/	/
O=c1[nH]c(C2CCCN(S(=O)(=O)c3ccccc3)C2)nc2c1nnn2Cc1cccc(Cl)c1 (centres undefined)	14	11	-4	5	-3	4	/	/	/
COc1ccc(N2C(=O)c3ccc(NC(C)=O)cc3C2=O)cc1	3	10	41*	28	0	0	-18	31	-22
COc1ccc(CCn2c(N)c(C(=O)NCc3ccco3)c3nc4ccccc4nc32)cc1OC	-53	-26	45*	9	23	-1	-8	4	-9
CCOc1ccc(C(=O)Nc2cccc(-c3nc4cccnc4o3)c2)cc1Cl	38	6	55*	2	3	-1	19	-24	3
CCOC(=O)C(C(=O)OCC)C(Nc1ccccc1)c1ccccc1 (centres undefined)	-14	-8	5	-1	-4	1	/	/	/
CCOC(=O)Cn1c(=NC(=O)c2nc3ccccc3s2)sc2cc(S(N)(=O)=O)ccc21	-18	2	41*	-1	-1	4	7	-16	-5
Cc1cc(N2CCCC2)c(F)cc1/C=C\[N+](=O)[O-]	1	-82	64*	-1	/	/	60*	-53	22
CCCNC(=O)C1(C)CCN1C(=O)Cc1ccc(C(C)(C)C)cc1 (centres undefined)	/	-8	5	2	/	/	/	/	/
Cn1c(N)c(C(=O)CSc2nnc(C3CC3)n2Cc2ccccc2)c(=O)n(C)c1=O	/	12	3	-2	/	/	/	/	/
CCc1ccc(N=Nc2ccc(O)c3[nH]cnc23)cc1	/	-153	42*	42*	/	/	34	-25	31
O=C1c2cccc(O)c2C(=O)c2c(O)cccc21	-14	/	/	/	-36	6	/	/	/
Cc1csc(NC(=O)CSc2nc3sc(C)c(C)c3c(=O)[nH]2)n1	6	-59	53*	21	12	4	44*	-5	29
O=C(c1ccco1)N1CCN(C(=O)c2cc(-c3ccncc3)nc3ccc(Br)cc23)CC1	/	-68	65*	21	13	3	-16	-3	0
SMILES	PHOSPHO1 inh	NRP1-CendR mod	Rpn11 inh	HNF4A DNA FP	TPT1 inh	Fh CTSL1 inh	Rpn11 confirm	MMP-2 counter	Thrombin inh
COc1cc(C=C(c2nc3ccccc3s2)c2nc3ccccc3s2)ccc1O	-4	-41	61*	-3	11	0	5	-28	4
Oc1nc(Nc2ccc(F)cc2)sc1/C=C1\C=Nc2ccccc21	-10	-40	17	6	5	5	/	/	/
Cc1ccc(S(=O)(=O)Nc2ccccc2-c2ccccc2)cc1	1	12	33*	-4	-1	0	-25	13	-14
O=C(N/N=C/c1ccc(Cl)cc1Cl)c1ccc2nc[nH]c2c1	-50	16	62*	0	1	3	63*	-38	37
C[N+](C)(C)CCCN1C(=O)CCCC1=O	9	-2	-7	3	0	4	/	/	/
CCOc1ccc2nc(SCC(=O)NCc3ccco3)sc2c1	17	-58	44*	10	-2	6	-15	8	-9
O=c1cc(Nc2cccc(Br)c2)[nH]c(=O)[nH]1	57	16	3	1	-11	-9	/	/	/
Cc1cc2nc(/C=C/c3nc4cc(C)c(C)cc4[nH]3)[nH]c2cc1C	47	-17	56*	25	13	4	4	-5	-30
Cn1c(N)c(C(=O)COC(=O)c2cc(-c3ccccc3)nc3ccccc23)c(=O)n(Cc2ccccc2)c1=O	-11	-16	45*	20	6	-1	33	2	20
CN(CC(=O)Nc1nccs1)S(=O)(=O)c1ccc(F)cc1	17	-2	49*	-2	-1	-3	0	-38	-5
